In PubChem BioAssay (NCI):
About 83,000 compounds went through this panel and 20% of them were active in at least one assay; those are over-represented in the sample as a whole.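 How to read the values: 0–100, growth inhibition (40 = 60% inhibited); 0, no net growth; -100 to 0, cell death (-40 = 40% of starting cells died; -100 = all dead).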 Calls of active or inactive are those of the source. The calls were made as follows: active = growth percent below 10; inactive = the rest.

Key:
Assay in all cases: NCI-60 one-dose screen, 48 h (100 = growth as untreated, 0 = no growth, -100 = all killed)
Details in all cases: 10 µM unless noted
DU-145 prostate = test system: DU-145 prostate
K-562 leukemia = test system: K-562 leukemia
MALME-3M melanoma = test system: MALME-3M melanoma
MDA-MB-231 breast = test system: MDA-MB-231 breast
RXF 393 renal = test system: RXF 393 renal
SF-268 CNS = test system: SF-268 CNS
SF-295 CNS = test system: SF-295 CNS
SF-539 CNS = test system: SF-539 CNS
UACC-257 melanoma = test system: UACC-257 melanoma
M14 melanoma = test system: M14 melanoma
HCT-15 colon = test system: HCT-15 colon
HT29 colon = test system: HT29 colon
SNB-75 CNS = test system: SNB-75 CNS
SNB-19 CNS = test system: SNB-19 CNS
U251 CNS = test system: U251 CNS
PC-3 prostate = test system: PC-3 prostate
SK-MEL-5 melanoma = test system: SK-MEL-5 melanoma
UACC-62 melanoma = test system: UACC-62 melanoma
LOX IMVI melanoma = test system: LOX IMVI melanoma
SK-MEL-28 melanoma = test system: SK-MEL-28 melanoma

Measured: growth

C#CCOc1cccc(/C(N)=N/C(N)=N/c2nc3ccccc3s2)c1
inactive: DU-145 prostate 97.4% | K-562 leukemia 82.2% | MALME-3M melanoma 111% | MDA-MB-231 breast 81.9% | RXF 393 renal 116% | SF-268 CNS 100% | SF-295 CNS 31.2% | SF-539 CNS 105% | UACC-257 melanoma 107% | M14 melanoma 95.8% | HCT-15 colon 57.4% | HT29 colon 108% | SNB-75 CNS 109% | SNB-19 CNS 95.5% | U251 CNS 84.9% | PC-3 prostate 69.8% | SK-MEL-5 melanoma 95.3% | UACC-62 melanoma 92.3% | SK-MEL-28 melanoma 115%
active: LOX IMVI melanoma -1.89%

COC(=O)CCSC1=C(C)C(=O)c2ccccc2C1=O
inactive: DU-145 prostate 111% | K-562 leukemia 38.4% | MALME-3M melanoma 104% | MDA-MB-231 breast 75.6% | RXF 393 renal 87.3% | SF-268 CNS 97.4% | SF-295 CNS 102% | SF-539 CNS 78.6% | UACC-257 melanoma 106% | M14 melanoma 107% | HCT-15 colon 58.5% | HT29 colon 110% | SNB-75 CNS 89.6% | SNB-19 CNS 96.5% | U251 CNS 85.1% | PC-3 prostate 72.6% | SK-MEL-5 melanoma 84.2% | UACC-62 melanoma 70.9% | LOX IMVI melanoma 52.2% | SK-MEL-28 melanoma 106%

CC(C)(C)OC(=O)NCc1ccc(CNc2c([N+](=O)[O-])cnc3ccccc23)cc1
active: SK-MEL-5 melanoma 2.87%
inactive: DU-145 prostate 77.4% | K-562 leukemia 28.5% | MALME-3M melanoma 86.4% | MDA-MB-231 breast 72.8% | RXF 393 renal 105% | SF-268 CNS 77% | SF-295 CNS 33.4% | SF-539 CNS 82.8% | UACC-257 melanoma 49% | M14 melanoma 76% | HCT-15 colon 74% | HT29 colon 83.8% | SNB-75 CNS 57.1% | SNB-19 CNS 70.8% | U251 CNS 87.4% | PC-3 prostate 68.9% | UACC-62 melanoma 58.4% | LOX IMVI melanoma 35.4% | SK-MEL-28 melanoma 89.4%

N#Cc1c(-c2cccs2)cc(-c2cnccn2)nc1SCC(=O)N/N=C/c1ccc(Cl)cc1
inactive: DU-145 prostate 104% | K-562 leukemia 96.7% | MALME-3M melanoma 115% | MDA-MB-231 breast 94.9% | RXF 393 renal 92.2% | SF-268 CNS 102% | SF-295 CNS 98.7% | SF-539 CNS 100% | UACC-257 melanoma 110% | M14 melanoma 111% | HCT-15 colon 98.5% | HT29 colon 104% | SNB-75 CNS 95.8% | SNB-19 CNS 105% | U251 CNS 100% | PC-3 prostate 93.9% | SK-MEL-5 melanoma 101% | UACC-62 melanoma 91.3% | LOX IMVI melanoma 92% | SK-MEL-28 melanoma 110%

O=C(N/N=C\c1ccc([N+](=O)[O-])cc1)c1ccc2nc(-c3ccc(Br)cc3)[nH]c2c1
active: K-562 leukemia 2.69% | MALME-3M melanoma 6.94% | M14 melanoma 3.52% | HT29 colon -0.826% | U251 CNS 4.44% | SK-MEL-5 melanoma 2.52% | LOX IMVI melanoma -52.9%
inactive: DU-145 prostate 28.2% | MDA-MB-231 breast 62.4% | RXF 393 renal 11.5% | SF-268 CNS 44.7% | SF-295 CNS 25.1% | SF-539 CNS 28.2% | UACC-257 melanoma 18.2% | HCT-15 colon 14.8% | SNB-75 CNS 56.4% | SNB-19 CNS 41.6% | PC-3 prostate 25% | UACC-62 melanoma 31.4% | SK-MEL-28 melanoma 36.8%

CC(C)(O)c1cncc(-c2ccc3ncc(C#N)c(N4CCc5cc(F)c(Cl)cc54)c3c2)c1
inactive: DU-145 prostate 11.7% | K-562 leukemia 29.6% | MDA-MB-231 breast 20.4% | SF-268 CNS 21.5% | UACC-257 melanoma 11% | M14 melanoma 10.3% | SNB-19 CNS 11.2% | U251 CNS 20.1% | PC-3 prostate 11.9%
active: MALME-3M melanoma -12.8% | RXF 393 renal -34.1% | SF-295 CNS -10.9% | SF-539 CNS -15% | HCT-15 colon 9.91% | HT29 colon 9.96% | SNB-75 CNS -12.6% | SK-MEL-5 melanoma -22.4% | UACC-62 melanoma -7.62% | LOX IMVI melanoma 5.41% | SK-MEL-28 melanoma 9.63%

C[C@H](Nc1ncnc2ccc(-c3cnc(Cl)c(NS(C)(=O)=O)c3)cc12)c1ccccc1
inactive: K-562 leukemia 17.2%
active: DU-145 prostate -2.78% | MALME-3M melanoma -43.1% | MDA-MB-231 breast -17.1% | RXF 393 renal -54.5% | SF-268 CNS -3.03% | SF-295 CNS -25.6% | SF-539 CNS -42.8% | UACC-257 melanoma -18.4% | M14 melanoma -13.5% | HCT-15 colon -23.7% | HT29 colon -28.9% | SNB-75 CNS -3.07% | SNB-19 CNS -44.3% | U251 CNS -52.6% | PC-3 prostate 2.25% | SK-MEL-5 melanoma -92.7% | UACC-62 melanoma -57.8% | LOX IMVI melanoma -60.4% | SK-MEL-28 melanoma -18.2%
